Consider 20 compounds from PubChem BioAssay (EPA / NIEHS).

Assay [1] in a line: ATG_PXRE_CIS: Attagene CIS-FACTORIAL HepG2 Assay for human Pregnane X Receptor Element (PXRE) (AID 2282957). To be noted: HepG2 Attagene CIS-FACTORIAL PXRE reporter, mRNA; actives raise or lower the signal. Summed up:
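Transfect HepG2 with MRTUs (cis promoter elements); dose chemical, incubate 24 h; isolate RNA, RT with oligo(dT), PCR, 6-FAM label, HpaI cut, CE. Gain/loss fit vs DMSO.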

Assay [2] can be described thus: ATG_RORE_CIS: Attagene CIS-FACTORIAL HepG2 Assay for human RAR-related Orphan Receptor Element (RORE) (AID 2282959). To be noted: HepG2 Attagene cis-factorial RORE reporter, mRNA; actives raise or lower the signal. An outline of the steps: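 Transient MRTU transfection of human HepG2 liver cells (FuGene 6); 24 h compound exposure; TriZol RNA, oligo(dT) RT, PCR, FAM labeling, HpaI cut, CE fragment analysis. DMSO = negative control/baseline.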

Assay [3] can be described thus: ATG_Sox_CIS: Attagene CIS-FACTORIAL HepG2 Assay for human SRY-box transcription factor (SOX) (AID 2282960). To be noted: HepG2 Attagene cis-factorial SOX reporter, mRNA; actives raise or lower the signal. An outline of the steps: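 Endogenous factor activity in human liver HepG2 cells carrying transfected cis-regulated reporter units. RNA taken 24 h post-dose, reverse-transcribed, PCR-amplified and sized by capillary electrophoresis. Gain or loss of signal fitted relative to DMSO.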

In assay [4] the target is Transcription factor Sp1 (Homo sapiens) (UniProt P08047). The assay can be described thus: ATG_Sp1_CIS: Attagene CIS-FACTORIAL HepG2 Assay for human Specificity Protein 1 (Sp1) (AID 2282961). To be noted: HepG2 Sp1 cis-reporter transcription, actives raise or lower the signal. Summed up:
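Transient MRTU-transfected HepG2, 24 h compound exposure. Total RNA → oligo(dT) RT → PCR of reporter → 6-FAM primer extension → HpaI digest → CE. Endpoint fitted both directions vs DMSO.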

The nature of assay [5]: ATG_SREBP_CIS: Attagene CIS-FACTORIAL HepG2 Assay for human Sterol Regulatory Element Binding (SREBP) (AID 2282962). To be noted: HepG2 Attagene cis-factorial SREBP reporter, mRNA; actives raise or lower the signal. Summed up: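 HepG2 cells transiently transfected with multiplexed cis-element reporter units report endogenous transcription factor activity. After 24 h of chemical exposure, reporter mRNA was quantified by RT-PCR, 6-FAM labelling, HpaI digestion and capillary electrophoresis; bidirectional fits used DMSO as baseline.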

The target of assay [6] is Signal transducer and activator of transcription 3 (Homo sapiens) (UniProt P40763). The assay can be described thus: ATG_STAT3_CIS: Attagene CIS-FACTORIAL HepG2 Assay for human Signal Transducer and Activator of Transcription 3 (STAT3) (AID 2282963). To be noted: HepG2, Attagene cis-factorial STAT3 reporter transcription; actives raise or lower the signal. An outline of the steps: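 After a 24 h compound incubation, total RNA from MRTU-transfected HepG2 cells was converted to cDNA and reporter sequences PCR-amplified, labelled and profiled by capillary electrophoresis. Gain and loss of signal were referenced to DMSO.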
Sequence of Signal transducer and activator of transcription 3 (Homo sapiens) (P40763 whole entry, looked up): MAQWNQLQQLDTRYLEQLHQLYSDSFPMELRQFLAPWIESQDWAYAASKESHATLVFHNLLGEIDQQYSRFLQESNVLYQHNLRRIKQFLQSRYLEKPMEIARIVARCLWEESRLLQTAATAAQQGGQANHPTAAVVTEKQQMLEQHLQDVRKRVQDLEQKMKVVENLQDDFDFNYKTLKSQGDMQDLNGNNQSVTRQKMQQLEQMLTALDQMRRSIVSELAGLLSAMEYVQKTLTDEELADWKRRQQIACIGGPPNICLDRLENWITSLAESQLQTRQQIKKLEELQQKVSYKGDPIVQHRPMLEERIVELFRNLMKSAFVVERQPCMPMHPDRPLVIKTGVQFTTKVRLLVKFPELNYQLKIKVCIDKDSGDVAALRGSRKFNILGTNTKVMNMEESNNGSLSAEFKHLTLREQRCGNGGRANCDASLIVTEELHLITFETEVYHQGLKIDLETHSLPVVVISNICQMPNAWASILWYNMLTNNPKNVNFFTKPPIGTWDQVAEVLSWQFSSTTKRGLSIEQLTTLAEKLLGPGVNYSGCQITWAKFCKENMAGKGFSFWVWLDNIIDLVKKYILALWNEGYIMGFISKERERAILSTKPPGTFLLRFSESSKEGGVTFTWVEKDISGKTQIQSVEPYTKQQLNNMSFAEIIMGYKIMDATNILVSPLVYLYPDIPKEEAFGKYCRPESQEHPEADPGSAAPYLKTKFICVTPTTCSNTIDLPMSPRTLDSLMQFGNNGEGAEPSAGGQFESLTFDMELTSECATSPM

Assay [7] is described as follows: ATG_TA_CIS: Attagene CIS-FACTORIAL HepG2 Assay for human TA Basal Promoter (AID 2282964). To be noted: HepG2 Attagene CIS-factorial TA basal promoter reporter; actives raise or lower the signal. Summed up: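 Multiplexed mRNA reporter assay, HepG2, 24 h. Reporter cDNA amplified, 6-FAM primer-extended, HpaI-cut, CE-sized; DMSO = negative control and baseline.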
Assay [8] can be described thus: ATG_TAL_CIS: Attagene CIS-FACTORIAL HepG2 Assay for human TAL Basal Promoter (AID 2282966).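 Also: background control endpoint measuring basal TAL promoter reporter mRNA not a specific factor.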 To be noted: HepG2 Attagene cis-factorial TAL promoter reporter; actives raise or lower the signal. An outline of the steps: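 Fluorescence of labelled reporter cDNA fragments, resolved by capillary electrophoresis, gave the readout. Human HepG2 liver cells carried transiently transfected cis-element reporter units and were treated for 24 hours; activity was fitted bidirectionally against DMSO.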

A short description of assay [9]: ATG_PPRE_CIS: Attagene CIS-FACTORIAL HepG2 Assay for human Peroxisome Proliferator-activated Response Element (PPRE) (AID 2282958). The note with it: HepG2 PPRE cis-element reporter, Attagene transcription factor profiling; actives raise or lower the signal. Summed up:
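HepG2, transient MRTU transfection (cis promoter elements, endogenous TFs). 24 h dosing. RNA → oligo(dT) RT → PCR → 6-FAM primer extension → HpaI digest → CE. Bidirectional fit vs DMSO.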

Assay [10] in a line: ATG_TCF_b_cat_CIS: Attagene CIS-FACTORIAL HepG2 Assay for human T-Cell-Factor with beta-catenin (TCF/b-cat) (AID 2282965). To be noted: HepG2 TCF/beta-catenin cis-reporter transcription, actives raise or lower the signal. An outline of the steps: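 Endogenous transcription factor activity is captured through cis-promoter reporter constructs transiently introduced into human HepG2 liver cells. Induced reporter mRNA is measured after 24 h and fitted bidirectionally relative to DMSO.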

Molecules are shown by their SMILES. “And” between values parts separate entries of the source, which are not always exact repeats. Identical values can stand only once. The source holds several records for some structures; these can differ, active in one and inactive in another. The source made the active and inactive calls. The calls were made as follows: active = hit-call score of the fitted dose curve at least 0.9, where 1 is the maximum; inactive = score below 0.9.

Sequence of Transcription factor Sp1 (Homo sapiens) (P08047 whole entry, looked up): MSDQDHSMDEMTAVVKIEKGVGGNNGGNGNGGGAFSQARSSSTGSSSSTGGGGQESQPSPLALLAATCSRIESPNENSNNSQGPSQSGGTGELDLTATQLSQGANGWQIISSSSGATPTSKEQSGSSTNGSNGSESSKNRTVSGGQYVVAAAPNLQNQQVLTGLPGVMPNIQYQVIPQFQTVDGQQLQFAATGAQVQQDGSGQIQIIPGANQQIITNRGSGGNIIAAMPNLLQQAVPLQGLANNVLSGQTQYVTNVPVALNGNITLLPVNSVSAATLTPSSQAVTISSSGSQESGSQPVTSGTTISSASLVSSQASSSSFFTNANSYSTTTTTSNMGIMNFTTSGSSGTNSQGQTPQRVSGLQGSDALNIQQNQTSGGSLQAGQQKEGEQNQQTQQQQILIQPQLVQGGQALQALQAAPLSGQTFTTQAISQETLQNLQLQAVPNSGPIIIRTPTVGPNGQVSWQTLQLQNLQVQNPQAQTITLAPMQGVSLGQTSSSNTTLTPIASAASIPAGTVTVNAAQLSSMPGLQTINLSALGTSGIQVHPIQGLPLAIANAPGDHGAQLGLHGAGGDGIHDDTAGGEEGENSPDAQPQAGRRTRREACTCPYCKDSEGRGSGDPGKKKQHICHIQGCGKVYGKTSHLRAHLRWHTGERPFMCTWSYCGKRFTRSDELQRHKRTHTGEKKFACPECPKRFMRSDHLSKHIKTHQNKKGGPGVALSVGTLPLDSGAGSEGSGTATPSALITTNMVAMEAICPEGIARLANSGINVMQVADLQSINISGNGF

With `CC(=O)[C@@]1(O)CC[C@H]2[C@@H]3CCC4=CC(=O)CC[C@]4(C)[C@H]3CC[C@@]21C`, the call in [1], in assay [2], in assay [3], in assay [4], in assay [5] and in assay [6] was inactive. For the same compound, the compound was classed as inactive in [7] and in assay [8]. Also, the AC50 in assay [5] was 11.1 µM (active).

For `COc1ccc(C(=O)Nc2nc3ccccc3c(NCc3ccccc3)c2C#N)cc1`, the AC50 is 0.641 µM (active) in assay [1], 1.68 µM (active) in [9] and 4.43 µM (active) in [5]. The compound was classed as inactive in assay [2], in assay [3], in assay [6], in assay [7] and in assay [8].

Consider `NC=O`, for which the result in assay [1], in [9], in assay [2], in assay [3], in [5] and in assay [6] was inactive. The compound was classed as inactive in [7], in assay [10] and in assay [8].

For the compound `CC(=O)O[C@]1(C(C)=O)CC[C@H]2[C@@H]3C=C(Cl)C4=CC(=O)[C@@H]5C[C@@H]5[C@]4(C)[C@H]3CC[C@@]21C`, the AC50 in assay [1] is 184 µM (active) and 142 µM (active) and 61.5 µM (active); in assay [3] it was 100 µM (active); in assay [5] it was 29.5 µM (active) and 52.1 µM (active) and 34.3 µM (active); in assay [7], 54.5 µM (active); in assay [8] it was 47.7 µM (active). In addition, the result in assay [1], in assay [2], in [3], in [5], in assay [6] and in assay [7] was inactive. In addition, the result in [8] was inactive.

With `CCCCC(CC)CO` (configuration not stated), the AC50 in [1] was 27.5 µM (active). Besides, the outcome in [9], in assay [2], in assay [3], in [4], in [5] and in assay [6] was inactive. Besides, the compound was classed as inactive in assay [7] and in assay [8].

Turning to `O=NO`, the result in [1], in assay [9], in [2], in assay [3], in [5] and in assay [6] was inactive. The compound was classed as inactive in assay [7], in assay [10] and in assay [8].

As to `CN(C)CCCN(C)CCCN(C)C`, the AC50 in assay [1] was 25.6 µM (active). In addition, the call in assay [9], in assay [2], in assay [3], in [4], in [5] and in assay [6] was inactive. Further, the compound was called inactive in [7] and in assay [8].

Regarding `CCCCC(CC)COP(=O)(OCC(CC)CCCC)OCC(CC)CCCC` (configuration not stated), in assay [1], the AC50 is 0.339 µM (active). For the same compound, the call in assay [9], in assay [2], in assay [3], in assay [5], in assay [6] and in assay [7] was inactive. In addition, the compound was called inactive in [10] and in [8].

Regarding `S=c1[nH]c2ccccc2s1`, the AC50 in assay [1] was 61.2 µM (active); in assay [9], 28.5 µM (active); in [5], 59 µM (active); in [6], 63.2 µM (active). The compound was called inactive in assay [2], in [3], in [7], in [10] and in [8].

On to `CCN(CC)CCOc1ccc(C(=C(Cl)c2ccccc2)c2ccccc2)cc1`, for which the AC50 is 945 nM (active) [middle of 4 runs] in [1]; 9.35 µM (active) in assay [2]; 13.6 µM (active) in assay [3]; 2.59 µM (active) [middle of 4 runs] in [5]; 6.09 µM (active) in [6]; 11.2 µM (active) in [7]. Besides, in assay [8], the AC50 is 13.1 µM (active). For the same compound, the compound was classed as inactive in [9], in [2], in assay [3], in assay [4], in [6] and in assay [7]. Besides, the outcome in assay [10] and in [8] was inactive.

Turning to `CN(C)CCCN1c2ccccc2Sc2ccc(Cl)cc21`, the result in assay [1], in assay [9], in assay [2], in assay [3], in assay [6] and in [7] was inactive. Besides, the call in [8] was inactive. In assay [5], the AC50 was 6.99 µM (active).

In the case of `Cc1occc(=O)c1O`, the outcome in [1], in assay [2], in assay [3], in [4], in [5] and in [6] was inactive. Moreover, the compound was classed as inactive in [7], in assay [10] and in assay [8].

For `C=CCc1ccc(OC)c(OC)c1`, the AC50 in assay [1] was 100 µM (active). Also, the compound was classed as inactive in assay [9], in assay [2], in [3], in assay [5], in [6] and in [7]. In addition, the compound was classed as inactive in [8].

Turning to `OCC(CO)n1cnc(-c2ccc(F)cc2)c1-c1ccnc(Oc2ccccc2)n1`, the figures for the AC50 in assay [1] and in assay [9] were 7.89 µM (active) and 0.357 µM (active), respectively. The call in [2], in assay [3], in assay [4], in [5], in assay [6] and in assay [7] was inactive. Further, the compound was classed as inactive in [10] and in assay [8].

In the case of `CC(C)COC(=O)CCCCC(=O)OCC(C)C`, the call in [1], in assay [9], in assay [2], in assay [3], in assay [4] and in assay [5] was inactive. Moreover, the result in assay [6], in assay [7], in assay [10] and in assay [8] was inactive.

On to `O=Cc1ccccc1C=O`, for which the outcome in assay [1], in assay [9], in assay [2], in [3], in assay [5] and in assay [6] was inactive. For the same compound, the result in assay [7], in assay [10] and in [8] was inactive.

With `C/C=C/C=C/C(=O)O`, the AC50 in [1] was 36.7 µM (active). For the same compound, the call in assay [1], in [2], in assay [3], in [5], in [6] and in assay [7] was inactive. The call in [10] and in assay [8] was inactive.

Consider `CC1(C)C(=O)NC(=O)N1CO`, for which the compound was called inactive in assay [1], in [2], in assay [3], in assay [4], in [6] and in [7]. Also, the compound was called inactive in assay [10] and in assay [8]. Further, in [5], the half-maximal activity concentration (AC50) was 150 µM (active).

As to `CS(=O)(=O)c1ccc([C@@H](C[C@H]2CCC(=O)C2)C(=O)Nc2cnccn2)cc1Cl`, the compound was called inactive in assay [1], in assay [9], in assay [2], in assay [3], in assay [4] and in assay [5]. Moreover, the outcome in [6], in assay [7] and in assay [8] was inactive.

Take `Cn1cnc2c1c(=O)[nH]c(=O)n2C`: the outcome in [1], in assay [9], in assay [2], in assay [3], in assay [5] and in assay [6] was inactive. Further, the compound was classed as inactive in assay [7] and in assay [8].

As a reminder, the AC50 is the concentration giving half of the maximal activity seen.
